Hits are enriched below; roughly 9.4% of the tested compounds scored in any of these assays.
SARS PLP yeast = qHTS of Yeast-based Assay for SARS-CoV PLP; S. cerevisiae expressing SARS-CoV PLpro, growth rescue; Potency, µM (titrated, usually from 32.9 µM), most hits filed as activators; 330,000 tested, 0.19% active; AID 485353, 2010; calls by dose curve; also: nearly all actives have a fitted effect of over 55% in size
Pf growth 96h = Primary qHTS for delayed death inhibitors of the malarial parasite plastid, 96 hour incubation. AID 504834, 2011. Potency, µM (highest dose often 28.7 µM), actives largely listed as inhibitors. 320,000 tested, 6.9% active. P. falciparum luciferase reporter growth, 96 h
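96 h incubation, 37 C, 5% CO2, of luciferase-reporter P. falciparum-infected RBCs (2% hematocrit, 0.05% parasitemia final) with test compounds; endpoint luminescence.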
AMA1-RON2 inh = qHTS for Inhibitors of AMA1-RON; Towards Development of Antimalarial Drug Lead: Primary Screen; Plasmodium falciparum AMA1 (3D7) - RON2 peptide interaction; AlphaScreen AMA1-biotinylated RON2 peptide binding; Potency, µM (highest dose often 58.2 µM), usual class: inhibitors; 360,000 tested, 0.2% active; AID 720542, 2013; also: nearly all actives have a fitted effect of over 45% in size
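AMA1 (3D7) with his tag at 25 nM final met compounds first, then biotinylated RON2 peptide at 25 nM; detection used donor plus acceptor beads, 10 µg/mL apiece, read by AlphaScreen after 30 min at room temperature.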
Pf growth 48h = Primary qHTS for delayed death inhibitors of the malarial parasite plastid, 48 hour incubation; Potency, µM (doses to about 28.7 µM), usual class: inhibitors; AID 504832, 2011; P. falciparum luciferase growth in erythrocytes, 48 h; 310,000 tested, 5.9% active
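Read-out is firefly luciferase luminescence from an integrated reporter in P. falciparum, so falling signal marks reduced parasite growth. Infected erythrocytes were at 2% hematocrit and 0.1% parasitemia (final) in Albumax-supplemented RPMI 1640.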
Of the large screens only hits and unclear results are named; the others gave an inactive call. Unless noted, calls follow the shape of the dose curve; as a rule, active = well fitted curve in the direction sought with a large enough effect; inconclusive = small, poorly fitted or top-dose-only effect, or another doubt; inactive = no such curve, though single readings can be large; an effect the other way counts as inactive or inconclusive.

CC(C)OC(=O)c1nn2c(C(F)(F)F)cc(-c3ccc(Br)o3)nc2c1Br	none
CCN1C(=O)[C@@H]2[C@@H](c3ccc(SC4CCCCC4)cc3)N3CCC[C@@]3(C(=O)OC)[C@@H]2C1=O	Pf growth 96h 9.3µM, Pf growth 48h 13µM
CC1C(=O)N2CCCc3cc(NC(=O)C(=O)NCCc4ccccc4)cc1c32 (centres undefined)	Pf growth 96h 13.1µM, Pf growth 48h inconclusive
CN1CCN(Cc2oc(CO)cc(=O)c2O)CC1	AMA1-RON2 inh inconclusive (no result: Pf growth 48h)
C=CCn1c(SCC(=O)c2[nH]c(C)c(C(C)=O)c2C)nnc1-c1ccncc1	none (no result: Pf growth 96h)
COc1cc(C(=O)N(Cc2ccc(F)cc2)C2CCS(=O)(=O)C2)cc(OC)c1OC (centres undefined)	Pf growth 96h 8.28µM, Pf growth 48h inconclusive
O=C(c1ccco1)N(CCC(c1ccccc1)c1ccco1)Cc1ccco1 (centres undefined)	Pf growth 96h inconclusive, Pf growth 48h inconclusive
Cc1nc(Nc2nc(CSc3ccc(Cl)cc3)cc(=O)[nH]2)nc2ccccc12	Pf growth 96h inconclusive
O=C(Nc1nnc(-c2ccc(F)cc2)o1)c1ccc(S(=O)(=O)N2CCOCC2)cc1	Pf growth 96h 3.29µM, Pf growth 48h inconclusive
COc1cccc(NC(=O)Cc2c(O)c3ccccc3[nH]c2=O)c1	Pf growth 96h inconclusive (no result: Pf growth 48h)
O=C(NC1CCCN(Cc2ccc(Cl)cc2)C1)c1ccccc1C(F)(F)F (centres undefined)	Pf growth 96h 4.65µM, Pf growth 48h inconclusive
COc1ccccc1CCNC(=O)C(C)n1nc(C)c2c(C)n(-c3ccccc3)nc2c1=O (centres undefined)	Pf growth 96h 12µM
Cc1ccc2c(c1)[C@H]1[C@H](CO2)[C@H](c2ccccc2)[C@]2(C)C(=O)Nc3cc(F)c(F)cc3C(=O)N12	none (no result: Pf growth 96h, Pf growth 48h)
Nc1ccn([C@@H]2O[C@H](CO)[C@H](O)C2(F)F)c(=O)n1	Pf growth 96h 1.5µM, Pf growth 48h 1.9µM (no result: SARS PLP yeast, AMA1-RON2 inh)
COC(=O)c1ccc(NC(=S)NCCc2ccccc2)cc1	SARS PLP yeast inconclusive, Pf growth 96h inconclusive
CCc1nc2ccc(C(=O)N3CCN(S(=O)(=O)CC)CC3)cn2c1N(C)Cc1cccs1	none (no result: SARS PLP yeast, Pf growth 96h, Pf growth 48h)
O=C(NC1CC2CCC(C1)N2Cc1nnnn1Cc1ccco1)NC12CC3CC(CC(C3)C1)C2 (centres undefined)	Pf growth 48h 12µM (no result: Pf growth 96h)
COC(=O)C1=C(C)NC(=O)NC1c1ccc(-c2ccccc2Cl)o1 (centres undefined)	Pf growth 96h 3.7µM
Cc1ccc(Nc2cc(C)nc(N3CCOCC3)n2)cc1	none
COC12C(COC(N)=O)C3=C(C(=O)C(C)=C(N)C3=O)N1CC1C2N1C (centres undefined)	Pf growth 96h inconclusive, Pf growth 48h 0.928µM
Cc1cc(C)c2c(N)c(C(=O)N/N=C/c3cccnc3)sc2n1	none
COc1cc(OC)cc(C(=O)NC(=S)NNC(=O)[C@H]2C[C@@H]2c2ccccc2)c1	Pf growth 48h inconclusive
O=C(NC1CCCCC1)C(c1ccccc1)N(Cc1ccc2c(c1)OCO2)C(=O)c1cnsn1 (centres undefined)	Pf growth 48h 9.28µM
O=C(COc1ccccc1)Nc1nc(-c2ccc(S(=O)(=O)N3CCOCC3)cc2)cs1	Pf growth 48h inconclusive (no result: Pf growth 96h)
CO[C@H]1C[C@@H]2CC[C@@H](C)[C@@](O)(O2)C(=O)C(=O)N2CCCC[C@H]2C(=O)O[C@H]([C@H](C)C[C@@H]2CC[C@@H](OCCO)[C@H](OC)C2)CC(=O)[C@H](C)/C=C(\C)[C@@H](O)[C@@H](OC)C(=O)[C@H](C)C[C@H](C)/C=C/C=C/C=C/1C	Pf growth 96h 2.1µM, Pf growth 48h 1.5µM (no result: SARS PLP yeast, AMA1-RON2 inh)
C=CCn1c(SCC(=O)N2CCCCC2)nc(O)cc1=O	none (no result: Pf growth 48h)
COc1ccc(-n2nc(C(=O)NCC(=O)N3CC(C)CC(C)C3)c3ccccc3c2=O)cc1OC (centres undefined)	Pf growth 96h 1.7µM, Pf growth 48h 5.9µM
Cc1ccc(S(=O)(=O)N2c3ccccc3OCC2C(C)(C)C)cc1 (centres undefined)	Pf growth 96h inconclusive, Pf growth 48h 9.3µM
Cc1ccc(CCN2CC(C(=O)NCCN3CCOCC3)CC2=O)cc1 (centres undefined)	Pf growth 96h 12µM
Cc1cccc(N(CC(=O)Nc2ccccc2-c2ccccc2)S(=O)(=O)c2ccccc2)c1C	Pf growth 48h 8.28µM
Cn1c(=O)c2c(nc(CN3CCc4ccccc4C3)n2Cc2ccccc2F)n(C)c1=O	Pf growth 96h inconclusive, Pf growth 48h 4.7µM
CS(=O)(=O)N(CC(=O)N1CCCC1)c1ccc(Cl)cc1Cl	none
CCn1cc2nc(SCC(=O)Nc3ccc(F)cc3F)n(Cc3ccccc3)c(=O)c2n1	Pf growth 96h 13.1µM, Pf growth 48h inconclusive
O=C(Nc1ccnn1C1CCN(CC2CC=CCC2)CC1)c1ccccc1Cl (centres undefined)	Pf growth 48h inconclusive
CCn1c2ccccc2c2cc(NC(=O)c3cccc(OC)c3OC)ccc21	Pf growth 96h 4.1µM
COc1cccc(NC(=O)CCSc2ccc3ccccc3n2)c1	Pf growth 96h 6.6µM
Cc1[nH]c2ccc(C(=O)NCCCN3CCN(C)CC3)cc2c1C	Pf growth 96h 11.7µM
NC(=O)CSc1nc2ccccc2n1Cc1ccccc1	Pf growth 48h 2.9µM
CC1C(=O)CCN(C(C)(C)C)C1C (centres undefined)	Pf growth 96h 8.3µM, Pf growth 48h inconclusive
O=C(Nc1ccccc1C(=O)Nc1nnc(C(F)(F)F)s1)c1ccccc1	Pf growth 96h 2.6µM, Pf growth 48h 1.2µM
CCC(C)(C)C(=O)O[C@H]1C[C@@H](C)C=C2C=C[C@H](C)[C@H](CC[C@@H]3C[C@@H](O)CC(=O)O3)[C@H]21	Pf growth 48h inconclusive
CCOc1ccc(-c2ccc(SC)nn2)cc1	Pf growth 96h inconclusive
Cc1ccc(S(=O)(=O)Nc2ccccc2NS(=O)(=O)c2ccc(C)cc2)cc1	none (no result: SARS PLP yeast, Pf growth 96h, Pf growth 48h)
COC(=O)c1c(NC(=O)c2nc3ccccc3s2)sc2c1CCN(C(C)=O)C2	Pf growth 96h 10.4µM (no result: Pf growth 48h)
COc1ccc(S(=O)(=O)N2CCN(c3ccccc3OC)CC2)cc1	Pf growth 96h inconclusive
COc1ccc(CN(C)C(=O)[C@H]2O[C@@H](n3cnc4c(N)ncnc43)[C@H](O)[C@@H]2O)cc1OC	none (no result: SARS PLP yeast, Pf growth 96h, Pf growth 48h)
CCOC(=O)c1c(NC(=S)Nc2ccc(Cl)cc2)sc2c1CCN(C)C2	Pf growth 96h inconclusive, Pf growth 48h inconclusive
C[C@]12CCC(=O)C=C1CC[C@H]1[C@@H]3CC[C@](O)(C(=O)CO)[C@@]3(C)C[C@H](O)[C@@]12F	Pf growth 96h inconclusive (no result: SARS PLP yeast, AMA1-RON2 inh)
Cc1cc(C)c(OCCCCCn2ccnc2)c(C)c1	Pf growth 48h 13µM
CC(=O)c1ccc(C(=O)NC2CCCN(Cc3ccc(Cl)cc3)C2)s1 (centres undefined)	Pf growth 96h inconclusive
O=C(c1ccccc1)N1N=C(c2ccccc2O)CC1c1ccccc1 (centres undefined)	Pf growth 96h inconclusive, Pf growth 48h 5.86µM
CCCCCn1c(SCC#N)nc2cc(C(=O)NCC3CCCO3)ccc2c1=O (centres undefined)	Pf growth 96h 4.7µM
O=S(=O)(/C=C/c1ccccc1)N1CCN(c2nc(-c3ccccc3)nc3ccccc23)CC1	Pf growth 96h 11.7µM, Pf growth 48h inconclusive
CC(=O)N1CCOc2ccc(S(=O)(=O)N3CC(C)CC(C)C3)cc21 (centres undefined)	Pf growth 96h 9.3µM
C/C(=N/NC(=O)c1ccco1)c1ccc(Br)s1	none
CCN(C(=O)CSc1nnc(Nc2ccc(OC)cc2)s1)C1CCS(=O)(=O)C1 (centres undefined)	none (no result: Pf growth 96h, Pf growth 48h)
O=C(CN1CCCCC1)N1CCN(c2ccccc2)CC1	none
CCOc1ccc(C(=O)NCC(=O)Nc2ncccc2C)cc1OCC	none (no result: SARS PLP yeast)
CCOc1ccc(CCNC(=O)COC(=O)Cc2ccc(OC)c(OC)c2)cc1OCC	Pf growth 48h inconclusive
c1ccc(OCCNc2ccn3nc(-c4ccco4)cc3n2)cc1	none (no result: SARS PLP yeast, Pf growth 96h, Pf growth 48h)
CCN(Cc1ccccc1)c1ccc(/C=N/NC(=O)c2cccc(S(=O)(=O)N3CCOCC3)c2)cc1	Pf growth 96h inconclusive, Pf growth 48h inconclusive
CCc1nc2ccccc2n1Cc1ccccc1F	none
COc1ccc(-c2c(C(C)=O)c(C)n(C)c2C)cc1	Pf growth 96h 12µM

Compound activity (PubChem BioAssay)
